Results: PubChem BioAssay (Tox21)
Results filed as inconclusive are left out. Activity calls are given as the source filed them. Unless noted, calls follow the shape of the dose curve; as a rule, active = well fitted curve in the direction sought with a large enough effect in the repeat runs; inconclusive = weak or mixed curves; inactive = no such curve, though single readings can be large; an effect the other way counts as inactive or inconclusive.

Assays:
[1] = qHTS assay for small molecules that induce genotoxicity in human embryonic kidney cells expressing luciferase-tagged ATAD5 (AID 651632); also: nearly all actives have a fitted effect of over 15% in size
Summary of the method: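 Luminescence read-out: after 16 hr compound exposure at 37C, ATAD5-luciferase HEK293T cells received Amplite, 30 min RT, then CCD imaging. A rise in signal marks genotoxic stress.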

[2] = qHTS assay for small molecule agonists of the p53 signaling pathway - cell viability (AID 651633; calls by dose curve;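 also: p53RE-bla HCT reporter cells with a stable beta-lactamase p53 reporter; series mostly up to about 83 µM; nearly all actives have a fitted effect of over 30% in size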)
Summary of the method: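 Viability counter-read: CellTiter-Glo luminescence (30 min, room temperature) in the same p53RE-bla plates. These plates had been exposed to compounds for 16 h at 37 C.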

[3] = qHTS assay for small molecules that induce genotoxicity in human embryonic kidney cells expressing luciferase-tagged ATAD5 - cell viability (AID 651634; calls by dose curve; also: nearly all actives have a fitted effect of over 25% in size)
Summary of the method: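 HEK293T ATAD5-luc cells, 2,000/well; compound 15.5 hr, 37C/5% CO2; CellTiter-Fluor 30 min, 37C; fluorescence read.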

[4] = qHTS assay for small molecule disruptors of the mitochondrial membrane potential - cell viability (AID 720634; calls by dose curve;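 also: human HepG2 liver cancer cells; series mostly up to about 83 µM; nearly all actives have a fitted effect of over 20% in size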)
Summary of the method: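 Luminescence from CellTiter-Glo (ATP content) gave viability in HepG2 cells, read in the same wells as the MMP dye assay after 1 hr compound exposure at 37 C.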

[5] = qHTS assay for small molecule disruptors of the mitochondrial membrane potential (AID 720635)
Summary of the method: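 Mitochondrial membrane potential tracked with Mito-MPS dye, red aggregates (ex 540/em 590 nm) against green monomers (ex 490/em 535 nm). Compound treatment 1 hr at 37C, dye 30 min in HepG2.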

[6] = qHTS assay to test for compound auto fluorescence at 590 nm (red) in HepG2 cells (AID 720674)
Summary of the method: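 1 hr compound incubation on HepG2 cells, 37 C, 5% CO2; plate read ex 540 nm / em 590 nm; intensities reported as Rose Bengal sodium equivalents.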

[7] = qHTS assay to test for compound auto fluorescence at 535 nm (green) in HepG2 cells (AID 720675)
[8] = qHTS assay to test for compound auto fluorescence at 460 nm (blue) in HEK293 cells (AID 720678)
Summary of the method: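 Auto fluorescence in the blue band was quantified as triamterene equivalency. HEK293 cells were seeded at 2,000/well, dosed after a 4-5 hr attachment, and kept overnight at 37C before the 405/460 nm reading.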

[9] = qHTS assay to test for compound auto fluorescence at 590 nm (red) in HEK293 cells (AID 720679)
Summary of the method: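 Autofluorescence equivalency to Rose Bengal sodium, 540/590nm, in HEK293 cells exposed overnight to 23 nL compound per well.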

[10] = qHTS assay to test for compound auto fluorescence at 535 nm (green) in HEK293 cells (AID 720680)
[11] = qHTS assay to test for compound auto fluorescence at 460 nm (blue) in HEK293 cell free culture (AID 720681)
Summary of the method: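 Blue fluorescence (Ex 405/Em 460 nm, triamterene-equivalent) was read immediately after pin transfer of compound or DMSO into medium (DMEM, 10% FBS) without cells.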

[12] = qHTS assay to test for compound auto fluorescence at 535 nm (green) in HEK293 cell free culture (AID 720682)
Summary of the method: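 Measurement is a direct plate read of green fluorescence (485 nm in, 535 nm out) after compound addition to serum-supplemented DMEM lacking cells, with fluorescein used to express intensities.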

[13] = qHTS assay to test for compound auto fluorescence at 590 nm (red) in HEK293 cell free culture (AID 720683)
Summary of the method: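 Red-channel autofluorescence of compounds in culture medium (DMEM, 10% FBS), no cells, measured at 540/590 nm. Rose Bengal sodium is the reference fluorophore for equivalence.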

[14] = qHTS assay to test for compound auto fluorescence at 590 nm (red) in HepG2 cell free culture (AID 720684)
Summary of the method: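 No cells present: MEM + 10% FBS only. Compound pinned in, red label read (540/590 nm). Activity = fluorescence equivalent to Rose Bengal sodium.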

[15] = qHTS assay to test for compound auto fluorescence at 460 nm (blue) in HepG2 cell free culture (AID 720685)
Summary of the method: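 Cell-free plates of MEM plus 10% FBS received 23 nL compound or DMSO vehicle; blue-channel (405/460 nm) intensity scored against triamterene as reference fluorophore.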

[16] = qHTS assay to test for compound auto fluorescence at 535 nm (green) in HepG2 cell free culture (AID 720686)
[17] = qHTS assay to test for compound auto fluorescence at 460 nm (blue) in HepG2 cells (AID 720687)
Summary of the method: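 Blue-channel autofluorescence (Ex/Em 405/460 nm, triamterene-equivalent) was measured after 1 hr compound exposure at 37 C, 5% CO2. Cells were HepG2, plated overnight at 37 C in MEM plus 10% FBS.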

[18] = target: Glucocorticoid receptor (Homo sapiens) (UniProt P04150); experiment: qHTS assay to identify small molecule agonists of the glucocorticoid receptor (GR) signaling pathway (AID 720691; active = well fitted activation curve with a large enough effect in the signal ratio in the repeat runs, not every such curve was filed as active; the % refers to the signal ratio)
Summary of the method: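 HeLa GR-bla reporter line; cells pre-incubated 4 h, compound in DMSO 18 h at 37 C; LiveBLAzer B/G FRET substrate 2 h RT; fluorescence intensity read-out.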

[19] = target: Glucocorticoid receptor (Homo sapiens) (UniProt P04150); experiment: qHTS assay to identify small molecule antagonists of the glucocorticoid receptor (GR) signaling pathway (AID 720692; active = well fitted inhibition curve with a large enough effect in the signal ratio in the repeat runs, not every such curve was filed as active; the % refers to the signal ratio)
Summary of the method: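 Read-out: beta-lactamase FRET substrate fluorescence, 2 h at room temperature, in HeLa cells stably carrying a GRE-driven bla reporter. Compounds were co-incubated with 5 nM dexamethasone agonist (final) for 18 h at 37 C.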
% is scaled to controls: 0 for no effect and ±100 for the full control effect.

Sequence of Glucocorticoid receptor (Homo sapiens) (P04150 whole entry, looked up): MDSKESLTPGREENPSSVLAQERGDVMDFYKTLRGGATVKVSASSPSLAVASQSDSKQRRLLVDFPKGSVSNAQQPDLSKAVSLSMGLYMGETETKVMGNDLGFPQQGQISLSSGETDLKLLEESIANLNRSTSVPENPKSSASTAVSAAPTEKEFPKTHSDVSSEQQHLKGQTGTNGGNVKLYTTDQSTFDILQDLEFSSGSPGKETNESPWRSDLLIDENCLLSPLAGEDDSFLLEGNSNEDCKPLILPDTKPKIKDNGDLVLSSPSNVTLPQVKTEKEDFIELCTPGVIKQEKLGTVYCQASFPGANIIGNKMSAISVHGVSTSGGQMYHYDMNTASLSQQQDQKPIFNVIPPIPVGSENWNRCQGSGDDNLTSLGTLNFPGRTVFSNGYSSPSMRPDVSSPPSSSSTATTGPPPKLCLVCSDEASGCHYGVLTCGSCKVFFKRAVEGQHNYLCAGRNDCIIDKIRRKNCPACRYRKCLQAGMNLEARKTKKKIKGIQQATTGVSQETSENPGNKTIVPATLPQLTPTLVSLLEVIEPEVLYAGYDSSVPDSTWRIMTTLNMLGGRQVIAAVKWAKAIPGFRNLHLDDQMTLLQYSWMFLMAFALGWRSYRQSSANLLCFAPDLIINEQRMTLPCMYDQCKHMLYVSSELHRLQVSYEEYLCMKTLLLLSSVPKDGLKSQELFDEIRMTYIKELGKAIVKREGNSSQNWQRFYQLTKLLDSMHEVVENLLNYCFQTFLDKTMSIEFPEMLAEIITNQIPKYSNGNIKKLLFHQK

CC(C)=CC(=O)O
inactive: Potency [1] | Potency [2] | Potency [3] | Potency [4] | Potency [5] | outcome [6] | outcome [7] | Potency [8] | outcome [9] | outcome [10] | Potency [11] | outcome [12] | outcome [13] | outcome [14] | Potency [15] | outcome [16] | Potency [17]

COC(=O)c1ccc(C(=O)OC)c(C(=O)OC)c1
inactive: Potency [1] | Potency [2] | Potency [3] | Potency [4] | Potency [5] | outcome [6] | outcome [7] | Potency [8] | outcome [9] | outcome [10] | Potency [11] | outcome [12] | outcome [13] | outcome [14] | Potency [15] | outcome [16] | Potency [17] | Potency [18] | Potency [19]

CCN1CCN(c2cc3c(cc2F)c(=O)c(C(=O)O)cn3C2CC2)CC1
inactive: Potency [1] | Potency [2] | Potency [3] | Potency [4] | outcome [6] | outcome [7] | Potency [8] | outcome [9] | outcome [10] | Potency [11] | outcome [12] | outcome [13] | outcome [14] | Potency [15] | outcome [16] | Potency [17] | Potency [18] | Potency [19]

CC(C)CCOC(=O)CC(C)C
inactive: Potency [1] | Potency [2] | Potency [3] | Potency [4] | outcome [6] | outcome [7] | Potency [8] | outcome [9] | outcome [10] | Potency [11] | outcome [12] | outcome [13] | outcome [14] | Potency [15] | outcome [16] | Potency [17] | Potency [18]

O=C(O)c1cccc(C(=O)O)n1
inactive: Potency [1] | Potency [2] | Potency [3] | Potency [4] | Potency [5] | outcome [6] | outcome [7] | Potency [8] | outcome [9] | outcome [10] | Potency [11] | outcome [12] | outcome [13] | outcome [14] | Potency [15] | outcome [16] | Potency [17] | Potency [18] | Potency [19]

CCN1CCCC(OC(=O)C(c2ccccc2)c2ccccc2)C1 (stereo not given)
inactive: Potency [1] | Potency [2] | Potency [3] | Potency [4] | fluorescence, relative to Rose Bengal [6] 0.0398% [at 18.6 µM] | fluorescence, % of fluorescein control [7] 0.107% [at 18.6 µM] | fluorescence, % of triamterene [8] 0.0169% [at 18.6 µM] | fluorescence, % of fluorescent control [9] -0.0352% [at 18.6 µM] | fluorescence, % of fluorescein [10] -0.0754% [at 18.6 µM] | fluorescence, % of fluorescent control [11] 0.0253% [at 18.6 µM] | activity change [12] 0.0002% [at 18.6 µM] | fluorescence, % of fluorescent control [13] 0.138% [at 18.6 µM] | fluorescence, % of Rose Bengal [14] 0.44% [at 18.6 µM] | fluorescence, % of fluorescent control [15] -0.0343% [at 18.6 µM] | fluorescence, % of fluorescein control [16] 0.088% [at 18.6 µM] | fluorescence, % of fluorescent control [17] 0.0078% [at 18.6 µM] | Potency [18]

c1cc(CN2CCCCC2)cc(OCCCNc2nc3ccccc3s2)c1
inactive: Potency [1] | Potency [2] | Potency [3] | Potency [4] | outcome [6] | outcome [7] | Potency [8] | outcome [9] | outcome [10] | Potency [11] | outcome [12] | outcome [13] | outcome [14] | Potency [15] | outcome [16] | Potency [17] | Potency [18] | Potency [19]
